Screens from PubChem BioAssay.
NCOA3 inh = inhibitors of human steroid receptor coactivator 3 (SRC3) | Q9Y6Q9 | HEK293 GAL4-SRC3 luciferase reporter, luminescence | inhibition, % at 3.6 µM | 360,000 tested, 0.17% active | AID 588352;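 active = inhibition above a per-campaign cutoff, the mean of all compounds plus 3 SD, cut at about 60% in these data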;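 also: 0% = DMSO-treated cells and 100% = gossypol-treated cells at 36 µM; higher means less SRC3-driven luciferase light from the GAL4 reporter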
NR5A2 inv ag = suppresses constitutive activity of human LRH-1 | 360,000 tested, 0.13% active | HEK293T StAR-luciferase reporter, LRH-1 transfected, 24 h | inhibition, % at 3.6 µM | AID 602396;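 active = inhibition above the mean inhibition of all tested compounds plus 3 SD, cut at about 73% in these data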;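 also: 0% = DMSO wells and 100% = reporter-only cells lacking LRH-1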
NCOA2 inhibitor = human SRC2 (NCOA2) inhibition; Q15596; 370,000 tested, 0.17% active; inhibition, % at 9 µM; HEK293 GAL4-SRC2 luciferase reporter, luminescence;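 active = inhibition above the mean inhibition of all tested compounds plus 3 SD, set per campaign, cut at about 52% in these data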;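 also: 0% = DMSO treated cells and 100% = cells given Gossypol at 36 µM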
Target sequence (Q15596 whole entry, looked up, the tested form may be a part): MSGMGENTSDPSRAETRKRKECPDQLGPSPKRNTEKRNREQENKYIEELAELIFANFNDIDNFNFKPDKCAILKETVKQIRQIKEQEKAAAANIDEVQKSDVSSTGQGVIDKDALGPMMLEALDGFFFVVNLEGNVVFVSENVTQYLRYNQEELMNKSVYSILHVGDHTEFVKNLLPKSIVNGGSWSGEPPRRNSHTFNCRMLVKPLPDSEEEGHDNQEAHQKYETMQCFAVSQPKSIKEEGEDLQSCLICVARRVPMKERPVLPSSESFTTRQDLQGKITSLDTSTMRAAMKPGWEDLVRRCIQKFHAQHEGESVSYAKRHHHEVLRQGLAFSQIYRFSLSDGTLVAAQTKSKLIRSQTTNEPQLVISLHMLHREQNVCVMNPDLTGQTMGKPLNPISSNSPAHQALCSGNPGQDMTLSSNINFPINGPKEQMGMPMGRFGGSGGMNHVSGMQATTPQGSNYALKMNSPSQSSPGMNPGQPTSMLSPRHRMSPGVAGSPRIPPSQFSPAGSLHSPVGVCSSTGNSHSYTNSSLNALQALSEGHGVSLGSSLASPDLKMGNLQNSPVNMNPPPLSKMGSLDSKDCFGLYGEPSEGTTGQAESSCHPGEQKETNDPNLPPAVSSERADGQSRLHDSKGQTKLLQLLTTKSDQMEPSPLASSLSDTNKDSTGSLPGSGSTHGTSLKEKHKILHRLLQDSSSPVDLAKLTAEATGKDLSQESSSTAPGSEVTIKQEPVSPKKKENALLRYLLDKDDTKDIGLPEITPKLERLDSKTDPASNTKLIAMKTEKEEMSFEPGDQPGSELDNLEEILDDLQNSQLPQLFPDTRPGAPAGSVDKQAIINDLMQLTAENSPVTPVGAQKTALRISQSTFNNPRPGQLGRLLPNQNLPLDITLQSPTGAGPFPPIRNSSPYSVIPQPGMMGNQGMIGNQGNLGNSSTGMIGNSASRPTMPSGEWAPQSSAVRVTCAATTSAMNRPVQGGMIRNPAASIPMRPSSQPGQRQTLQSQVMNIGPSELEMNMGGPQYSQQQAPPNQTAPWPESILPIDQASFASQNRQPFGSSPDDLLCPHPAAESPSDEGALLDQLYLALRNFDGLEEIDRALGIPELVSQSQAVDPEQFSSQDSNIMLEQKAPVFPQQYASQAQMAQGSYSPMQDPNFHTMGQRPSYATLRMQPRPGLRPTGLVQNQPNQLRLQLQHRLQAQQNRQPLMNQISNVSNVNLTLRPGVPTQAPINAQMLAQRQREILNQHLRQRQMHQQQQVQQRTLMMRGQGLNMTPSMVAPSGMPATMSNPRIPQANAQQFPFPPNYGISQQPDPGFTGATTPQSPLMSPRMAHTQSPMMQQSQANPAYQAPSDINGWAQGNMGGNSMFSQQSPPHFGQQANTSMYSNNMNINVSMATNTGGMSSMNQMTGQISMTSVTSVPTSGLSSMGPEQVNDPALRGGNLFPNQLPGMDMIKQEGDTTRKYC
SRC1 inh = inhibits human SRC1 coactivator; Q15788; 360,000 tested, 0.12% active; inhibition, % at 3.6 µM; AID 588354; HEK293 GAL4-SRC1 luciferase reporter, luminescence;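 active = inhibition above the campaign mean plus 3 SD, with each screening campaign given its own cutoff, cut at about 60% in these data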;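 also: 0% = DMSO treated cells and 100% = gossypol at 36 µM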
COUP-TFII inh = NR2F2 (human) inhibition, primary screen; AID 686940; 370,000 tested, 0.7% active; inhibition, % at 8.6 µM; HEK293T NGFI-A luciferase reporter, luminescence;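 active = inhibition above a per-plate cutoff, mean inhibition of test wells between control levels plus 3 SD, cut at about 38% in these data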;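 also: cells cotransfected with COUP-TFII expression vector driving the NGFI-A reporter; 0% = median of COUP-TF2 test wells and 100% = reporter-only cells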
GalR3 antag = antagonists of human GalR3; O60755; HEK293 GalR3-CNG cAMP membrane potential fluorescence; galR3 body fused to GalR1 C-terminus; inhibition, % at 3 µM; 360,000 tested, 0.44% active;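 active = inhibition above the screen-wide average plus 3 SD, cut at about 13% in these data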;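 also: forskolin and galanin both at EC90 stimulate the cells; cAMP rise reported by CNG channel membrane potential dye signal; 0% = forskolin plus galanin with DMSO and 100% = forskolin alone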
Gal4-VP16 ctr = counter-screen for COUP-TFII antagonists: inhibitors of VP16; AID 687007; inhibition, % at 8.5 µM; HEK293 Gal4-VP16 luciferase reporter, luminescence; 2,500 tested, 25% active; shares compounds with COUP-TFII inh; in the data active = inhibition above about 13%
COUP-TFII conf = confirmation of human COUP-TFII (NR2F2) inhibitors. shares compounds with COUP-TFII inh. HEK293 NGFI-A luciferase reporter, luminescence. inhibition, % at 8.5 µM. 2,500 tested, 45% active. AID 687008;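 active = mean inhibition over three repeats above a set limit taken from the earlier primary screen, cut at about 38% in these data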;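 also: 100% = cells given the luciferase reporter alone without the COUP-TF2 vector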
Starred values were filed as active, the others as inactive; . = not tested or not shown; ! = repeats disagree. Only some compounds are listed: those with a hit (about 1.1% of all), similar ones and a draw of the others.

SMILES	NCOA3 inh	NR5A2 inv ag	NCOA2 inhibitor	SRC1 inh	COUP-TFII inh	GalR3 antag	Gal4-VP16 ctr	COUP-TFII conf
Cc1ccc(C(=O)c2cc([N+](=O)[O-])ccc2N2CC(C)OC(C)C2)cc1 (stereo unspecified)	1	6	-10	-8	12	-3	.	.
Cc1ccc(/C=C2\SC(=S)N(CCCC(=O)Nc3ccccn3)C2=O)cc1	57	42	89*	48	81*	-4	40*	35
Cc1cc(/C=C2\SC(=O)N(C)C2=O)c(C)n1-c1ccc(O)cc1	5	10	4	25	50*	-10	-78	23
COc1cccc(-c2ccc(CC[C@H]3O[C@H]4CC[C@@H](CO)O[C@H]4C[C@H]3NS(C)(=O)=O)cc2)c1	.	.	-13	.	-23	.	.	.
O=C(Nc1ccc(S(=O)(=O)N2CCCC2)cc1)c1ccc(OCC2CCCO2)cc1 (stereo unspecified)	-5	24	22	-16	38*	-1	-2	17
S=C(Nc1ccccc1)Nc1ccc(OCc2ccc(Cl)cc2Cl)cc1	60	50	82*	55	76*	0	70*	71*
O=C(NCc1ccccc1)[C@H]1CCCN1	.	.	-44	.	7	-6	.	.
Cc1oc2cc3oc(=O)c(CCC(=O)N4CCC(C(=O)O)(c5ccccc5)CC4)c(C)c3cc2c1C	11	17	3	16	-5	-1	.	.
O=C(CN1C(=O)c2ccccc2S1(=O)=O)c1ccc2c(c1)OCCCO2	93*	93*	93*	93*	100*	-1	93*	109*
CC(=O)c1cn(CC(=O)Nc2ccc(C)cc2C)c2ccccc12	33	52	25	22	50*	2	14*	54*
CC(Cc1nnc(N)s1)c1ccccc1 (stereo unspecified)	-11	-7	21	-1	-8	2	.	.
CCCSc1cc(NCCOC(=O)CCC)c([N+](=O)[O-])c2nonc12	12	8	11	3	-5	3	.	.
Cc1ccc(-c2csc(N/N=C/c3ccco3)n2)cc1	-58	-72	-35	-50	-4	-5	.	.
CC1C(=O)N(Cc2ccccc2F)c2ccccc2N1C(=O)c1c(F)cccc1F (stereo unspecified)	16	-11	11	11	47*	-8	-5	18
CCOC(=O)Cn1cc(CN2CCS(=O)(=O)N(Cc3ccc(OC)cc3)C(C(=O)OC)C2)nn1 (stereo unspecified)	.	.	13	.	-12	.	.	.
Cc1cccc(-c2cccc(NC(=O)C3CCCN(C(=O)c4csc(C)n4)C3)c2)c1 (stereo unspecified)	7	25	7	19	42*	-9	-35	18
COc1ccc(OCC(=O)Nc2ccc(N3CCN(C(=O)c4ccccc4)CC3)c(Cl)c2)cc1	32	33	25	9	59*	-1	-7	31
CC(=O)c1c(C)oc2ccc(N(C(C)=O)S(=O)(=O)c3ccc(F)cc3C)cc12	16	5	7	-3	8	-1	.	.
CCOC(=O)c1cccc(NS(=O)(=O)c2ccc(NC(C)=O)cc2)c1	34	16	44	39	39*	-6	7	22
CCOC(=O)c1ccc(-c2ccc(N3C(c4ccsc4)=Cc4ccc(F)cc4C3c3c[nH]c4ccc(C#N)cc34)cc2)cc1F (stereo unspecified)	.	20	79*	.	56*	-7	-5	0
CCc1c(C)nc2ncnn2c1NCCc1ccc(Cl)cc1	33	27	33	-7	47*	3	1	18
Cc1ccc(C)c(NC(=O)CNS(=O)(=O)c2ccc3[nH]c(=O)oc3c2)c1	.	.	-18	.	6	.	.	.
CCCCCCN1C=CC(=C2C(=O)c3ccccc3C2=O)C=C1	-1	-68	-14	-62	-24	-10	.	.
Clc1ccc2nc(CNc3nc(N4CCOCC4)nc4c3ncn4-c3ccsc3)[nH]c2c1	.	.	.	.	70*	.	19*	45*
Cc1cc(Nc2cccc(Br)c2)cc(=O)n1-c1cccc(Br)c1	.	.	-8	.	-5	-9	.	.
SMILES	NCOA3 inh	NR5A2 inv ag	NCOA2 inhibitor	SRC1 inh	COUP-TFII inh	GalR3 antag	Gal4-VP16 ctr	COUP-TFII conf
COC(=O)[C@]12C[C@H](CC(=O)NCCC(C)C)C(=O)N(Cc3ccco3)C1=C[C@H](C(C)C)O[C@@H]2C1CC1	.	.	9	.	-2	.	.	.
CN(C)c1ccc(/C=C/c2cc[n+](C)cc2)cc1	31	6	0	18	41*	3	-15	15
C[C@@H](CCCCC1(C)OCCO1)CCC(=O)N(c1ccccc1)c1ccccc1	.	.	9	.	-11	.	.	.
CCOc1nc2ccccc2cc1C=O	-25	-2	-3	-3	5	-5	.	.
S=C(Nc1ccc(Cl)cc1)OC1CCC12CCC(c1ccccc1)CC2 (stereo unspecified)	.	.	-4	.	-1	.	.	.
COCCN(C(=O)CCC(=O)Nc1nccs1)C(C(=O)NC(C)(C)C)c1ccc(C)cc1 (stereo unspecified)	0	-25	76*	-13	60*	-9	-1	-5
Cc1cccc(C)c1NC(=O)C(CCc1ccccc1)N1CCN(CCN(C)C)CC1 (stereo unspecified)	.	.	3	.	-4	-3	.	.
Nc1c(Cl)ncnc1NCc1cccnc1	-17	-8	20	-9	4	4	.	.
CC12CCC(=O)C=C1CCC1C2CCC2(C)C(c3csc(N)n3)CCC12 (stereo unspecified)	19	27	38	23	57*	3	9	45*
CCc1ccc(-n2cc(-c3ccc(F)cc3)[n+]3c2SCCC3)cc1	35	45	1	27	35	-1	.	.
O=C(c1ccco1)N1CCN=C1SCc1ccc(F)cc1	12	7	-2	0	58*	-2	-5	1
COc1cc(NC(=O)c2cnc(N)o2)cc(C(=O)Nc2cccc(C(F)(F)F)c2)c1	5	14	13	8	66*!	-5	-21	22
CCC(CC)C(C(=O)NCc1ccccc1)N1CCN(CCN2CCOCC2)CC1 (stereo unspecified)	.	7	-17	.	2	0	.	.
Cc1c(CCC(=O)N[C@@H](C)C(=O)O)c(=O)oc2cc3oc4c(c3cc12)CCCC4	1	5	67*	9	47*	-11	33*	36
N#Cc1c(NCc2ccccc2)ccnc1NCc1cccnc1	28	23	28	5	44*	-4	2	42*
Cc1ccc(S(=O)(=O)N(C)CCCC(=O)Nc2ccncc2)cc1	-8	13	10	3	42*	0	-1	19
